Bioassay records from PubChem.
EWS-Fli block: EWS/Fli-driven NR0B1 reporter inhibitors, primary screen, A673 cells, NR0B1 luciferase, luminescence, MLPCN library. viability-normalised. inhibition, % at 12.6 µM. 0.67% of 350,000 active;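 active means mean inhibition of at least 50% after viability correction, with every replicate also passing that limit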;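 further: firefly luciferase signal divided by Alamar Blue viability fluorescence both relative to DMSO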
LGR2 antag: inhibitors of bursicon-induced LGR2 CRE-luciferase signal, primary screen, cell-based, HEK293, CRE-luciferase reporter, bursicon stimulation | 0.35% of 380,000 active | bursicon-stimulated, 4 h | inhibition, % at 9.99 µM | AID 720647, 2013;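 active means drop in luminescence signal, shown as inhibition above about 50% in the replicate tests, limit read from the data, passing the limit was not always enough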;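 further: agonist challenge used bursicon conditioned medium at about half maximal strength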
PAX8 reporter: inhibitors of PAX8-driven TPO luciferase reporter, primary screen, RMG-I cells, single concentration; 1.2% of 360,000 active; SteadyGlo, 24 h; AID 652154, 2013; inhibition, % at 12.6 µM;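 active means mean replicate inhibition at least 60% with every replicate also reaching 60%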;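 further: luciferase light reporting Pax8 driven TPO promoter activity; plate controls were median of neutral control wells for no effect and mitoxantrone controls for full effect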
Shn3 inh set2: reduction of Shn3 3'UTR firefly luciferase signal, primary screen, Schnurri-3 inhibitor project, cell-based, Clone20 osteoblasts, set 2. 0.52% of 360,000 active. inhibition, % at 12.5 µM. Clone20 osteoblast Shn3 3'UTR firefly luciferase, 24 h. AID 588674, 2011;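 active means mean inhibition of at least 75% with every replicate also reaching 75%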;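 further: 0% = median of neutral control wells and 100% = pilot-screen positive control compound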
LMP1 NFkB inh: EBV LMP1-driven NF-kappaB luciferase reporter inhibitors, primary screen, cell-based, luminescence, single point; LMP1-induced NF-kappaB luciferase reporter cells; inhibition, % at 12.5 µM; 0.69% of 350,000 active; AID 504558, 2011; in the data active means inhibition above about 41%;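 further: 0% = neutral control wells and 100% = reference inhibitor control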
TRPM1 prom inh: inhibitors of MITF-dependent TRPM1 promoter reporter, primary screen, cell-based, SK-MEL-5, single point, luciferase; SK-MEL-5 TRPM1 promoter luciferase, 24 h; inhibition, % at 12.5 µM; 0.83% of 330,000 active; AID 488899, 2010;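 active means mean inhibition across replicates of 60% or more, whatever share of single replicates reaches that level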
DNA binder FP: DNA binders by acridine orange displacement, dose response, counter-screen for EWS/Fli inhibitor project, biochemical, fluorescence polarization, cherry-pick; shares compounds with EWS-Fli block; salmon sperm DNA acridine orange fluorescence polarization; AC35, µM (highest dose often 68 µM), inactives show top-dose activity change, negative = DNA binding; 2% of 640 active; AID 720586, 2013;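 active means fitted curve reaches a 35% signal fall AC35 below twice the sample's top valid tested dose, actives reach about 48 µM in these data; inactive means the rest, including activity in the rising direction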;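 further: lower polarization ratio signals compound binding to DNA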
Numbers without * were called inactive; · = not tested or not shown. Compounds with a hit are over-represented: about 2.2% of the library has one in this group of screens.

SMILES	EWS-Fli block	LGR2 antag	PAX8 reporter	Shn3 inh set2	LMP1 NFkB inh	TRPM1 prom inh	DNA binder FP
N#Cc1cccc(-c2ccc([C@H]3[C@H]4CN(C(=O)Cc5ccncc5)CCCCN4[C@H]3CO)cc2)c1	·	6	28	·	·	·	·
C[C@]12CC[C@H](O)C[C@H]1CC[C@@H]1[C@@H]2C[C@@H](O)[C@]2(C)[C@@H](C3=CC(=O)OC3)CC[C@]12O	81*	80*	104*	-6	68*	71*	-4%
O=C(Nc1ccc(OC(=O)N2CCCCC2)cc1)N1CCOCC1	76*	12	58	60	30	66*	-2%
CNC(=O)Nc1ccc(C(=O)N/N=C\C23CC[C@@H](O)CC2(O)CC[C@@H]2[C@@H]3CCC3(C)C(C4=CC(=O)OC4)CCC23O)cc1 (some centres not stated)	-16	6	1	3	-2	1	·
CC12CC[C@H]3[C@@H](CCC4(O)C[C@H](O)CCC34/C=N/NC(=O)Cc3ccccc3)C1(O)CCC2C1=CC(=O)OC1 (some centres not stated)	-2	5	6	-5	-1	2	·
COC(=O)C1=C(c2ccc(F)cc2OCc2ccccc2)C[C@@H]2CC[C@H]1N2C(=O)NCc1ccc(F)cc1	8	12	7	31	3	-2	·
C[C@]12CC[C@H](O)C[C@H]1CC[C@@H]1[C@@H]2CC[C@]2(C)[C@@H](C3=CC(=O)OC3)CC[C@]12O	67*	84*	113*	-4	78*	73*	3%
CC12CCC(O)CC1CCC1C2CCC2(C)C(C3=CC(=O)OC3)CCC12O (configuration not stated)	67*	86*	106*	1	45*	68*	-8%
COc1cccc(CN2CC3(C2)[C@H](c2ccccc2)[C@H](CO)N3C(=O)Cc2ccccc2)c1	0	-14	9	·	·	·	·
